Screening results (PubChem)
CYP2C19 inhib: human CYP2C19 inhibition. CYP2C19 Supersomes, luciferin-H EGE luminescence, 30 min. inhibition, % at 5 µM. actives 21% (n = 96,000). P33261;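 active = CYP2C19 inhibition above a set limit at 5 µM in the primary screen, cut at about 50% in these data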;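 also: plate controls were negative control wells for no effect and 2.5 mM tranylcypromine positive control for full effect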
Target sequence (P33261 whole entry, looked up): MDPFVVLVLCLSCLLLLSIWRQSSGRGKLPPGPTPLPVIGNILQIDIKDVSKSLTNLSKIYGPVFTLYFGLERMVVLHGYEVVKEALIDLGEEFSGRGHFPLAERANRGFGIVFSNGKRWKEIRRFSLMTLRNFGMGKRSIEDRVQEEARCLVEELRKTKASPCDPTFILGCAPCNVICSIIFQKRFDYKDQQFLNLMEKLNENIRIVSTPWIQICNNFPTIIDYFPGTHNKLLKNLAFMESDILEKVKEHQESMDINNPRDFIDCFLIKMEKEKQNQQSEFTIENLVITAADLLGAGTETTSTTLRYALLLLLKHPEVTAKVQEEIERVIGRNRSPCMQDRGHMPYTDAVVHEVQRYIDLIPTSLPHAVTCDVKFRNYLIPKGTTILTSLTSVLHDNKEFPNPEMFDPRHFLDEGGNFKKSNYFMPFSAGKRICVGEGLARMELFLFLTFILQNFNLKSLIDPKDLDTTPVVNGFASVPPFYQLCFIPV
PostGolgi yeast: growth inhibition of a yeast mutant, post-Golgi transport screen; actives 0.9% (n = 98,000); post-Golgi transport phenotypic cell assay; inhibition, % at 10 µM;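 also: yeast cells grown in 1536-well plates; yeast grown about 18 h at 30C before absorbance read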
CYP2C19 act: activators of human cytochrome P450 2C19. P33261. recombinant CYP2C19, luciferin-H EGE luminescence; stronger effect = higher value; 0 = fully inhibited enzyme, 1 = untreated enzyme. activation factor at 5 µM. 96,000 tested, under 10 active. AID 1025;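 active = activation factor of at least 2 at 5 µM in the primary screen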;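 also: 0 = wells with 2.5 mM tranylcypromine and 1 = vehicle-only wells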
CYP2C9 inhib: inhibitors of human CYP2C9. CYP2C9 Supersomes, luciferin-H conversion, luminescence. actives 20% (n = 96,000). inhibition, % at 5 µM. AID 777;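 active = blocking of liver enzyme CYP2C9 beyond about 50% at 5 µM, limit read from the data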
CYP2C9 activ: CYP2C9 (human) activation; P11712; recombinant CYP2C9, luciferin-H conversion, luminescence; stronger effect = higher value; factor 1 = untreated enzyme, 0 = blocked; activation factor at 5 µM; actives 1.4% (n = 96,000);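 active = activation factor of 2 or more for CYP2C9 at a 5 µM dose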;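 also: 0 = sulfaphenazole-blocked wells and 1 = vehicle-only wells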
PostGolgi ctrl: growth of the yeast control strain, post-Golgi counter-screen. inhibition, % at 10 µM. actives 5% (n = 98,000). efflux-deficient yeast background strain, growth absorbance A615, 16 h. AID 738
* hit, by the source's call; . = not tested or not shown. Shown are actives, neighbours in structure and some others; about 32% of the full set was active somewhere. Rule as the data show it, unless noted: active = inhibition above about 30%; inactive = the rest.

SMILES	CYP2C19 inhib	PostGolgi yeast	CYP2C19 act	CYP2C9 inhib	CYP2C9 activ	PostGolgi ctrl
O=C(c1cc(-c2ccc(Cl)cc2)n(-c2ccc(Cl)cc2)n1)N1CCOCC1	15	9	0.8	24	0.8	38*
Cc1ccc(N2C(=O)c3ccccc3C2Nc2ccccc2F)nc1 (stereo unspecified)	41	0	0.6	25	0.8	15
COc1ccc(CN(CCCN2CCOCC2)C(=O)Nc2cccc(Cl)c2)cc1OC	80*	22	0.2	97*	0	6
O=C(CN(Cc1ccc2c(c1)OCO2)C(=O)CNC(=O)c1ccco1)NC1CCCCC1	61*	3	0.4	83*	0.2	2
Cc1nnc(-c2cccc(Br)c2)c2cn(-c3cccc(Br)c3)nc12	13	7	0.9	23	0.8	19
CON/C=C(\C=Nc1ccc(F)cc1)c1ncc(C(F)(F)F)cc1Cl	-15	-5	1.1	21	0.8	21
COc1ccc(CCNC(=O)Cn2nnc(-c3cccc(OC)c3OC)n2)cc1OC	43	-3	0.6	22	0.8	-5
CN1C(=O)c2cccc(NC(=O)Cc3ccccc3)c2C1=O	44	-1	0.6	58*	0.4	5
O=S(Cc1ccccc1)CC(O)(c1ccc(Cl)cc1)c1ccc(Cl)cc1 (stereo unspecified)	85*	-2	0.1	24	0.8	15
O=C(O)CSc1nnc(-c2cc3ccccc3o2)n1-c1ccccc1	-11	-7	1.1	-9	1.1	-9
CC(=O)NC1(c2cccc(F)c2)CCN(C(=O)Nc2ccc(C#N)cc2)CC1	-9	1	1.1	4	1	12
Cc1cccc(Cn2c(CN3CCN(Cc4ccccc4)CC3)nc3c2c(=O)[nH]c(=O)n3C)c1	8	-2	0.9	7	0.9	7
CC1CN(S(=O)(=O)c2ccc(-c3nc4ccccc4s3)cc2)CC(C)O1 (stereo unspecified)	-8	-7	1.1	11	0.9	3
CC(C)CN(CC(C)C)C(=O)C12CCC(C)(C(=O)C1)C2(C)C (stereo unspecified)	6	-1	0.9	7	0.9	9
CCn1nnc(-c2ccccc2NS(=O)(=O)c2ccc(C(=O)OC)cc2)n1	98*	-2	0	73*	0.3	16
CC(C)c1ccc2nc3sc(C(=O)N4CCc5ccccc5C4)c(N)c3cc2c1	9	0	0.9	51*	0.5	3
CCOc1ccc(CC(=O)Nc2c(C(N)=O)oc3ccccc23)cc1OCC	.	-1	.	.	.	-4
O=C1CC(=O)N(CCc2ccccc2)C(=O)N1CCc1ccccc1	3	8	1	58*	0.4	12
CCOC(=O)c1oc2ccccc2c1CSc1nnnn1-c1ccccc1	20	7	0.8	37	0.6	12
COC(=O)c1ccc(NC(=O)c2ccccc2N(C)S(C)(=O)=O)cc1	62*	-4	0.4	38	0.6	-1
CCCS(=O)(=O)N1CCN(C(=O)CCC2CCCC2)CC1	24	-3	0.8	-5	1.1	6
CCc1nc(SCC(=O)c2ccc3c(c2)OCCO3)c2ccccc2n1	15	-4	0.9	17	0.8	32*
COc1ccc(C2CC(=O)c3cnc(N4CCN(Cc5ccccc5)CC4)nc3C2)cc1 (stereo unspecified)	80*	-1	0.2	94*	0.1	25
Cc1cc(C)nc(Nc2nc(C)c3cc4c(cc3n2)OCO4)n1	-10	-2	1.1	-21	1.2	36*
CCOC(=O)Cc1csc(NC(=O)CCS(=O)(=O)Cc2ccccc2)n1	31	1	0.7	53*	0.5	-11
CCCCn1c(SCC(=O)Nc2cc(C)on2)nc2c1c(=O)n(C)c(=O)n2C	17	-10	0.8	32	0.7	-2
CCCc1nc2ccccc2n1CCOC	4	4	1	4	1	-2
CCn1nnc2sc3c(c2c1=O)CCC(C)C3 (stereo unspecified)	6	4	0.9	8	0.9	21
O=C(Cn1cc(/C=N/O)c2ccccc21)N1CCOCC1	-12	-15	1.1	-10	1.1	1
CN1C(=O)c2ccc(C(=O)NC3CCCCC3)cc2C1=O	10	-8	0.9	12	0.9	8
